Screening data: PubChem BioAssay, National Center for Advancing Translational Sciences (NCATS)
Sampled rows, rich in hits. Any-hit rate of the full collection: about 2.8%.
POLB inh: DNA polymerase beta (human) inhibition; Potency, µM (titrated, usually from 114 µM), for the others: at the top dose activity change, negative = inhibition, hits mostly inhibitors; 340,000 tested, 1.3% active; Pol beta primer extension/strand displacement, fluorescence kinetic; AID 485314; P06746; also: potency is read from the fitted curve at half-maximal effect; % is scaled to controls: 0 for no effect and ±100 for the full control effect
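Pol beta (10 nM) was preincubated with compound for 15 min at room temperature. The reaction was then started with 50 nM substrate and read immediately and after a further 10 min at room temperature.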
Pol eta inh: blocks human DNA polymerase eta activity. Q9Y253. recombinant Pol eta, fluorescent DNA replication assay. 390,000 tested, 1.2% active. AID 588591. Potency, µM (titrated, usually from 114 µM), for inactives: at the top dose activity change, negative = inhibition, most hits filed as inhibitors; also: potency is read from the fitted curve at half-maximal effect; % is scaled to controls: 0 for no effect and ±100 for the full control effect
Target sequence (Q9Y253 whole entry, looked up): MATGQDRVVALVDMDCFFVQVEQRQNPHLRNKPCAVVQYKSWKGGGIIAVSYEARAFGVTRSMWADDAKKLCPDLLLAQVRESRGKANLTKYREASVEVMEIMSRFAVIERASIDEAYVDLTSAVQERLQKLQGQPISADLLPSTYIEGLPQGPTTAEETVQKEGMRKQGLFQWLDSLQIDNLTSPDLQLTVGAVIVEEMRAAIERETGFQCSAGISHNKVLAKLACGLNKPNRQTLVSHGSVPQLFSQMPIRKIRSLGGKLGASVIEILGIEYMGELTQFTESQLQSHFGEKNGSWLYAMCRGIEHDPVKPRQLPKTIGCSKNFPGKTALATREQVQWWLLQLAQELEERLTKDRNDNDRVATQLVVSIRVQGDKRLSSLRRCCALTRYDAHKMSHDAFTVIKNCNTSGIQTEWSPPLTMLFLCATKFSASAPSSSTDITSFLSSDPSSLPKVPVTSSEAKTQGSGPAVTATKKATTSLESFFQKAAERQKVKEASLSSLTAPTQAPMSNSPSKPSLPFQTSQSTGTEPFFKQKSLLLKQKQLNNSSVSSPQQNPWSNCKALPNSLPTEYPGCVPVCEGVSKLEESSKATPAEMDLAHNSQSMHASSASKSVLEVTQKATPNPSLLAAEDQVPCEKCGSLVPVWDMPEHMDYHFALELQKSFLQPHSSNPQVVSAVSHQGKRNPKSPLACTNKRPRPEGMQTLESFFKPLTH
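Pol eta (10 nM) was preincubated with compounds for 15 min at room temperature, after which fluorescent replication substrate (50 nM final) was added to start the reaction. Fluorescence was read kinetically at 0 and 10 min.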
POLK inh: blocks human DNA polymerase kappa activity; Potency, µM (series often up to 107 µM), inactives show at the top dose activity, negative = inhibition, most hits filed as inhibitors; 400,000 tested, 0.53% active; purified Pol kappa, fluorescent DNA synthesis assay, 10 min; also: potency is read from the fitted curve at half-maximal effect; % is scaled to controls: 0 for no effect and ±100 for the full control effect
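Readout: fluorescence, taken kinetically at 0 and 10 min. Conditions: 10 nM Pol kappa, 15 min RT compound preincubation, 50 nM substrate final. Controls: enzyme-free buffer wells.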
POLI inh: inhibitors of human DNA polymerase iota; Pol iota fluorescent replication assay, 10 min; AID 588590; 390,000 tested, 1% active; Q9UNA4; Potency, µM (titrated, usually from 115 µM), inactives show at the top dose activity, negative = inhibition, actives largely listed as inhibitors; also: potency is read from the fitted curve at half-maximal effect
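Fluorescent replication assay read twice, at 0 min and 10 min after adding 50 nM (final) substrate. Enzyme (10 nM) and compounds were first incubated 15 min at room temperature; enzyme-free buffer wells were negative controls.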
PI5P4K alpha inh: blocks human PI5P4K alpha kinase activity; max response, %; P48426; PI5P4Kalpha enzyme, ADP-Glo luminescence, 60 min; active compounds read low; 330,000 tested, 1.2% active; AID 652105; active = max response of -50% or lower; inconclusive = between -30% and -50%; inactive = -30% or higher; also: value at the top dose of about 77 µM; % is scaled to controls: 0 for no effect and ±100 for the full control effect
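Compounds were pin-transferred onto PI5P4Kalpha and substrate in HEPES pH 7.4 buffer with EGTA, CHAPS and 5% DMSO. ATP (5 microM final) started the reaction, which ran 60 minutes at room temperature before ADP-Glo detection.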
WRN inhibitor: WRN helicase (human) inhibition; Potency, µM (series often up to 114 µM), inactives show at the top dose activity change, negative = inhibition, usual class: inhibitors; 360,000 tested, 0.46% active; Q14191; WRN helicase unwinding, fluorescent forked duplex, kinetic; AID 651768; also: potency is read from the fitted curve at half-maximal effect; % is scaled to controls: 0 for no effect and ±100 for the full control effect; nearly all actives have a fitted effect of over 55% in size
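Fluorescence dequenching readout, ex 525 nm/em 598 nm, kinetic mode: forked duplex DNA (100 nM final) with adjacent fluorophore and quencher unwound by WRN (20 nM final) with 2 mM ATP. Compound preincubation 15 min, room temperature.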
ADP-Glo interf: ADP-Glo luciferase interference, PI5P4K counter-screen | Potency, µM (series often up to 76.9 µM), for the others: at the top dose activity change, negative = inhibition, hits mostly inhibitors | 1,100 tested, under 10 active | shares compounds with PI5P4K alpha inh | ADP-Glo detection counter-screen, luciferase luminescence, no enzyme | AID 743285
Starred values were filed as active, the others as inactive; u = inconclusive; x = not tested or not shown; [ ] = another dose, or the depositor's remark. Unless noted, calls follow the shape of the dose curve; as a rule, active = well fitted curve in the direction sought with a large enough effect; inconclusive = small, poorly fitted or top-dose-only effect, or another doubt; inactive = no such curve, though single readings can be large; an effect the other way counts as inactive or inconclusive.

SMILES	POLB inh	Pol eta inh	POLK inh	POLI inh	PI5P4K alpha inh	WRN inhibitor	ADP-Glo interf
COc1ccc(CCNC(=O)C2CCC(CNS(=O)(=O)c3ccc(C)cc3)CC2)cc1OC (stereo unspecified)	-16%	12%	-12%[60.1 µM]	-17%	x	x	x
O=C(Nc1cc(S(=O)(=O)N2CCOCC2)ccc1O)c1ccc(NS(=O)(=O)c2ccc(Cl)s2)cc1	8%	-7%	-6%	-20%	-59*	-17%	3%
Cc1cn([C@H]2C[C@H](O)[C@@H](CNC=O)O2)c(=O)[nH]c1=O	x	-17%	x	x	-11	5%	x
CC#CCN1C(=O)N[C@@H](c2ccccc2)C(C(=O)OC)=C1C	x	-15%	-11%	33%	-5	0%	x
Cc1cccc(S(=O)(=O)NC(=O)C2(C)CCN2C(=O)Cc2cc(F)ccc2F)c1 (stereo unspecified)	x	x	x	x	-73*	9%	-8%
O=C(Oc1ccc(N(Cc2cccs2)C2=NS(=O)(=O)c3ccccc32)cc1)c1ccccc1Cl	-10%	-16%	0%	u	-65*	u	0%
Cc1ccccc1NC(=O)CSc1nc2[nH]c(=O)cc(O)c2s1	x	u	-11%	u	-62*	u	-10%
O=C1NC(c2cccs2)Nc2ccccc21 (stereo unspecified)	-12%	-15%	-6%	-8%	-58*	u	2%
Cc1ccc(S/C(=N/S(=O)(=O)c2ccc(Cl)cc2)c2ccccc2)cc1	x	x	5%	-1%	x	x	x
O=C(CN1CCCCC1)NC(=O)NC1CCCC1	4%	-17%	-3%	122%	10	1%[57.1 µM]	x
CC(C)(C)OC(=O)NCCc1nnc(SCC(=O)Nc2cccc(Cl)c2)o1	-6%	-13%	-12%	44%	0	4%	x
CC(=O)Nc1cc(-c2ccc(CO)cc2)cn2c(-c3ccc(F)c(Cl)c3)cnc12	x	x	x	x	-54*	-4%[57.1 µM]	1%
O=C(CSc1nnc(SCc2ccccc2)s1)N/N=C/C=C/c1ccccc1[N+](=O)[O-]	-1%	-5%	0%	-2%	0	-6%	x
O=C(Nc1nnc(-c2ccncc2)o1)c1ccccc1	12%	-18%	-2%	61%	-84*	u	-7%
COc1ccc(Nc2nc(N)c(C(=O)c3ccc(F)cc3)s2)cc1	5%	-29%	-11%	15%	-54*	0%	1%
CC1(C)C(OC(=O)CCC(=O)O)CC[C@]2(C)C1CC[C@@]1(C)C2C(=O)C=C2[C@@H]3C[C@@](C)(C(=O)O)CC[C@]3(C)CCC21C (stereo partly specified)	x	x	-7%[60.1 µM]	x	x	x	x
OCC1OC(c2ccc(O)cc2O)C(O)C1O (stereo unspecified)	x	x	x	x	6	-4%	x
Cc1cc(C=C2C(=O)c3ccccc3C2=O)c(C)n1-c1ccccc1	21%	-24%	-4%	-7%[58.9 µM]	x	-13%	x
COc1ccc2c(c1)C=C(CN1CCN(Cc3ccccc3C)C(CCO)C1)CO2 (stereo unspecified)	8%	-99%	u	u	-2	0%[11.6 µM]	0%
COc1ccccc1CNc1nc(NC(C)C)nc2cc(-c3ccccc3)sc12	x	x	x	x	x	4%	-9%
CN(c1cccc(NC(=O)c2ccc(N(C)S(=O)(=O)c3ccccc3)cc2)c1)S(C)(=O)=O	17%	-17%	-3%	u	-56*	-2%[11.6 µM]	-4%
COc1ccc(C2/C=C\CN(C(=O)C3CC3)C(Cc3ccccc3)C(=O)N2Cc2ccc(F)cc2)cc1 (stereo unspecified)	x	x	-4%	-9%	x	x	x
C=C1CCC2C(C)(CO)C(O)CCC2(C)C1C/C=C1\C(=O)OCC1O (stereo unspecified)	x	x	-8%	-10%	x	x	x
Cc1ccc(NC(=O)c2c(C)nn(-c3ccccc3)c2-n2cccc2)c(Cl)c1	3%	-10%	-13%	-1%	x	x	x
NC(=O)c1ccsc1NC(=O)COC(=O)c1nc(Cl)ccc1Cl	x	-36%	-9%	u	-53*	-23%	-3%
SMILES	POLB inh	Pol eta inh	POLK inh	POLI inh	PI5P4K alpha inh	WRN inhibitor	ADP-Glo interf
CC(c1ccc(N(C)C)cc1)c1ccnc2ccccc12 (stereo unspecified)	x	x	-9%	5%	x	x	x
COc1cc(/C=C2\SC(=O)N(c3ccc(O)cc3)C2=O)cc(OC)c1OC	-20%	-3%	3%	4%	-1	-4%	x
c1coc(-c2ccc3nncn3c2)c1	x	x	x	x	-73*	18µM*	-13%
CN=c1scc(-c2cccs2)n1/N=C/c1ccccc1O	7%	-19%	-4%	-18%	10	-25%	x
COCCNC(=O)C1Cc2c(-c3ccc(NC(C)=O)cc3)ccnc2O1 (stereo unspecified)	x	x	x	x	-66*	0%	2%
O=C(Nc1cc(S(=O)(=O)N2CCOCC2)ccc1N1CCCC1)c1ccc2c(c1)S(=O)(=O)c1ccccc1C2=O	34%	-17%	-1%	49%	-77*	-27%	-11%
CCS(=O)(=O)Nc1ccc(-c2nc3cccnc3s2)cc1	3%	-10%	1%	20%	-59*	4%	-9%
Cc1cccc(NC(=O)C(C)SCc2nc3sc(C)c(C)c3c(=O)[nH]2)n1 (stereo unspecified)	u	u	-5%	u	-6	u	x
Cc1cc(-c2ccc(S(=O)(=O)Nc3cc(Cl)ccc3C)s2)on1	-10%	10%	-13%	-2%	x	x	x
c1ccc(CNCc2ccco2)cc1	-14%	-9%	-3%	-6%	4	0%	x
COc1ccc(CNC(=O)CCCn2nc(C)c([N+](=O)[O-])c2C)cc1OC	1%	-3%	4%	12%	u	-30%	-4%
O=C(Nc1ccc2c(c1)OCCO2)c1ccccc1F	-1%	-17%	-10%	u	-52*	-20%	-24%
COc1ccccc1OCC(=O)Nc1ccc2c(c1)OCO2	50µM*	u	-25%	u	-50*	u	0%
CN1CCN(S(=O)(=O)c2ccc(N3CCc4ccccc4C3)nc2)CC1	1%	-3%	-8%	21%	-69*	-21%	-6%
Cc1oc(-c2ccc(Cl)cc2)cc1C(=O)N1CCC1(C)C(=O)O (stereo unspecified)	x	x	x	x	-52*	0%	-4%
CCn1c(C(=O)OC)cc2c1ccn2-c1ccc(F)cc1	-6%	-5%	-18%	u	-50*	u	-2%
CC(C)c1ccc(OCC(=O)NC(Cc2c[nH]c3ccccc23)C(=O)O)cc1 (stereo unspecified)	-4%	-9%	0%	13%	5	-2%	x
CCCCC(=O)N(Cc1ccc2c(c1)OCO2)Cc1nc2ccccc2c(=O)[nH]1	0%	-10%	-3%	82%	-53*	-26%	-10%
